Data on 4 compounds can be found in PubChem BioAssay (EPA / NIEHS).

Values joined by “and” are separate entries in the source; they are usually repeats but may differ in a detail not shown here. Identical values can stand only once. Records with an inconclusive call do not appear. A structure can be active in one record and inactive in another. Active and inactive are the calls of the source. The calls were made as follows, unless noted: active = hit-call score of the fitted dose curve at least 0.9, where 1 is the maximum; inactive = score below 0.9.

For experiment [1], the target named is Estrogen-related receptor gamma (Homo sapiens) (UniProt P62508). Put plainly: ATG_ERRg_TRANS: Attagene TRANS-FACTORIAL HepG2 Assay for human Estrogen-Related Receptor gamma (ERRg) (AID 2282977; active = hit-call score of the fitted dose curve at least 0.9, where 1 is the maximum;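 also: hits increase reporter signal over DMSO so potencies reflect activators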). Particulars: HepG2 Attagene TRANS reporter, ERRg transactivation. In a few lines: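 Induction of reporter transcripts through a chimeric NR-Gal4 protein is quantified in transfected human HepG2 liver cells after 24 h chemical exposure, using RT-PCR with capillary electrophoresis detection and DMSO as baseline.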
Estrogen-related receptor gamma (Homo sapiens), sequence (P62508 whole entry, looked up, the tested form may be a part): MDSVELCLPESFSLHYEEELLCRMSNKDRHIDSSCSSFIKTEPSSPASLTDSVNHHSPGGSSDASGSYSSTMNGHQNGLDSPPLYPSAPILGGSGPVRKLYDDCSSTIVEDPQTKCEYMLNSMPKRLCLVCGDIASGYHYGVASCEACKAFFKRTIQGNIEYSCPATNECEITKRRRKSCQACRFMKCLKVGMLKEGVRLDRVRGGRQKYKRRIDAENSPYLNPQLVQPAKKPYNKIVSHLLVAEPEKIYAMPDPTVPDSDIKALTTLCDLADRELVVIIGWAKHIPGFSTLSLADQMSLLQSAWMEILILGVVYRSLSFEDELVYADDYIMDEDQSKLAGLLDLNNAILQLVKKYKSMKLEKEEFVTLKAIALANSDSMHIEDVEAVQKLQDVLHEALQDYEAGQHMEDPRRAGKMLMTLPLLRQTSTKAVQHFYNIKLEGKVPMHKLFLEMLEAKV

Experiment [2] has as its target Bile acid receptor (Homo sapiens) (UniProt Q96RI1). Put plainly: ATG_FXR_TRANS: Attagene TRANS-FACTORIAL HepG2 Assay for Farnesoid X Receptor (FXR) (AID 2282979; active = hit-call score of the fitted dose curve at least 0.9, where 1 is the maximum;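 also: hits raise reporter mRNA above DMSO so AC50 marks FXR activation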). The settings on record: HepG2 Attagene TRANS FXR-GAL4 reporter transcription. In a few lines:
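HepG2 cells were transiently transfected with GAL4-UAS reporters driven by chimeric NR-Gal4 proteins and dosed for 24 h. Reporter mRNA was quantified by RT-PCR, fluorescent labelling, HpaI digestion and capillary electrophoresis, with gain of signal scored versus DMSO.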

Experiment [3] concerns the target Oxysterols receptor LXR-beta (Homo sapiens) (UniProt P55055). Put plainly: ATG_LXRb_TRANS: Attagene TRANS-FACTORIAL HepG2 Assay for human Liver X Receptor beta (LXRb) (AID 2282981; active = hit-call score of the fitted dose curve at least 0.9, where 1 is the maximum). Particulars: HepG2 Attagene TRANS GAL4-LXRb reporter, mRNA. The method, boiled down:
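Multiplexed reporter assay, HepG2, 24 h dosing. Fluorescence of labelled RT-PCR products after capillary electrophoresis gives transcript level; positive fitting direction relative to DMSO.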

In experiment [4] the target is Hepatocyte nuclear factor 4-alpha (Homo sapiens) (UniProt P41235). Put plainly: ATG_HNF4a_TRANS: Attagene TRANS-FACTORIAL HepG2 Assay for human Hepatocyte Nuclear Factor 4 alpha (HNF4a) (AID 2282982; active = hit-call score of the fitted dose curve at least 0.9, where 1 is the maximum). The settings on record: HepG2 HNF4a transactivation reporter, mRNA readout. The method, boiled down: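 Endpoint reflects transcriptional activation of a GAL4-UAS reporter by an HNF4a-GAL4 chimera in transfected HepG2 cells, 24 h post-dosing. Fluorescence from RT-PCR products separated by capillary electrophoresis; DMSO baseline.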
Hepatocyte nuclear factor 4-alpha (Homo sapiens), sequence (P41235 whole entry, looked up, the tested form may be a part): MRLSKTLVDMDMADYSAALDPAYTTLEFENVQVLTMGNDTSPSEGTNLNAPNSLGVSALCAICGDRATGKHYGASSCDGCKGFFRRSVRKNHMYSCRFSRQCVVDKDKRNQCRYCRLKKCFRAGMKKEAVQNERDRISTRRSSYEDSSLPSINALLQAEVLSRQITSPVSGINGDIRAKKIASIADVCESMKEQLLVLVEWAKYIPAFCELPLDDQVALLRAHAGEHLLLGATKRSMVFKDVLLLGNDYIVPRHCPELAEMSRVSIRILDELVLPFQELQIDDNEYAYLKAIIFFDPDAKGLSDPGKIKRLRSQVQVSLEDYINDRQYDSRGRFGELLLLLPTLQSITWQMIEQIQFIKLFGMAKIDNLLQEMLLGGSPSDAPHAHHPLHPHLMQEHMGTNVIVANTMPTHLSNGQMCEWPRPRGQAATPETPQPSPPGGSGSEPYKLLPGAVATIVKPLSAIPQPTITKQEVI

The nature of experiment [5]: ATG_M_06_TRANS: Attagene TRANS-FACTORIAL HepG2 Assay for M06 Transcription Factor (Internal Marker) (AID 2282983; active = hit-call score of the fitted dose curve at least 0.9, where 1 is the maximum). Particulars: HepG2 Attagene TRANS M06 internal marker reporter. In a few lines: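 mRNA levels of a reporter transcript, quantified as FAM fluorescence on capillary electrophoresis, served as readout. HepG2 cells expressing exogenous GAL4-chimera reporter constructs were exposed for 24 h. Gain of signal over DMSO was evaluated.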

Experiment [6] can be described thus: ATG_M_32_TRANS: Attagene TRANS-FACTORIAL HepG2 Assay for M32 Transcription Factor (Internal Marker) (AID 2282984; active = hit-call score of the fitted dose curve at least 0.9, where 1 is the maximum;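 also: transcript level of a background control reporter unit measured by RT-PCR and capillary electrophoresis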). Particulars: HepG2 Attagene TRANS M32 internal marker reporter. In a few lines:
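Internal-marker readout from a multiplexed transcription reporter panel. HepG2 cells were transfected with GAL4-UAS reporter units, treated 24 hours, and reporter transcript levels determined by fluorescence after RT-PCR and capillary separation.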

Experiment [7] concerns the target Nuclear receptor subfamily 4 group A member 2 (Homo sapiens) (UniProt P43354). Put plainly: ATG_NURR1_TRANS: Attagene TRANS-FACTORIAL HepG2 Assay for human Nuclear Receptor Related Protein 1 (NURR1) (AID 2282985; active = hit-call score of the fitted dose curve at least 0.9, where 1 is the maximum). The settings on record: HepG2 Attagene TRANS reporter, mRNA readout. In a few lines:
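Endpoint: reporter mRNA increase relative to DMSO. HepG2 cells transfected with reporter units, treated 24 h; RNA processed by RT-PCR, labelling, HpaI digestion and capillary electrophoresis.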

Experiment [8] has as its target Transcriptional activator Myb (Homo sapiens) (UniProt P10242). The experiment can be described thus: ATG_Myb_CIS: Attagene CIS-FACTORIAL HepG2 Assay for human Myeloblastosis (Myb) Proto-Oncogene Transcription Factor (AID 2282986). Particulars: HepG2 Attagene CIS-FACTORIAL Myb reporter transcription; actives raise or lower the signal. The method, boiled down:
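Multiplexed cis-reporter system in HepG2: transient transfection, 24 h treatment, mRNA readout by RT-PCR and capillary electrophoresis. Both increases and decreases are scored versus DMSO negative control.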

Experiment [9] concerns the target Nuclear respiratory factor 1 (Homo sapiens) (UniProt Q16656). The experiment can be described thus: ATG_NRF1_CIS: Attagene CIS-FACTORIAL HepG2 Assay for human Nuclear Respiratory Factor 1 (NRF1) Orphan Gene (AID 2282987). Particulars: HepG2 NRF1 cis-element reporter, Attagene multiplex; actives raise or lower the signal. In a few lines: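 Endogenous factor activity was captured via cis-element-driven reporter transcripts in HepG2 cells. Following 24 h chemical treatment, transcripts were quantified by RT-PCR and capillary electrophoresis.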

A short description of experiment [10]: ATG_NRF2_ARE_CIS: Attagene CIS-FACTORIAL HepG2 Assay for human Nuclear Factor Erythroid 2 Related Factor 2 (NFR2) response to Antioxidant Response Elements (ARE) (AID 2282992).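 As to AC50: reporter mRNA level measured by RT-PCR and capillary electrophoresis fluorescence.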 Particulars: HepG2 Attagene ARE/NRF2 reporter, transcription factor activity; actives raise or lower the signal. The method, boiled down:
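Using transiently transfected HepG2 cells exposed for 24 h, reporter mRNA levels were determined by RT-PCR with fluorescent primer extension and capillary electrophoresis, analysed for gain or loss of signal against DMSO.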

A short description of experiment [11]: ATG_Oct_MLP_CIS: Attagene CIS-FACTORIAL HepG2 Assay for human Octamer-Binding Transcription Factor (Oct) (AID 2282993). The settings on record: HepG2 Attagene cis-factorial Oct reporter, mRNA; actives raise or lower the signal. In a few lines: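 Read-out: reporter mRNA via RT-PCR plus capillary electrophoresis of 6-FAM-labelled fragments. Transiently transfected HepG2, 24 h exposure, endogenous TF activity on cis elements. Gain or loss of signal fitted relative to DMSO.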

Experiment [12] addresses Cellular tumor antigen p53 (Homo sapiens) (UniProt P04637). Put plainly: ATG_p53_CIS: Attagene CIS-FACTORIAL HepG2 Assay for human p53 Transcription Factor (AID 2282994). Particulars: HepG2 p53 cis-element reporter, Attagene mRNA; actives raise or lower the signal. In a few lines: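 In HepG2 cells, reporter transcription units under cis-regulatory promoters were transiently introduced. Following 24 h treatment, RNA was processed to labelled, digested cDNA fragments read by capillary electrophoresis; fitting was bidirectional versus DMSO.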

A short description of experiment [13]: BSK_3C_TissueFactor: BioMAP Diversity Plus: 3C Assay for Tissue Factor Biomarker Activity (AID 2282997). The settings on record: BioMAP 3C HUVEC, tissue factor biomarker readout; actives raise or lower the signal. In a few lines:
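Tissue Factor measured by ELISA, 24 h after treatment of primary HUVEC in the BioMAP 3C setting.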

The nature of experiment [14]: BSK_3C_uPAR: BioMAP Diversity Plus: 3C Assay for Urokinase-type plasminogen activator receptor (uPAR) Biomarker Activity (AID 2282998). The settings on record: BioMAP 3C HUVEC, uPAR biomarker ELISA; actives raise or lower the signal. The method, boiled down: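 HUVEC primary cells; 24 h post-dose; uPAR by ELISA; gain or loss of signal fitted bidirectionally vs DMSO baseline.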
(In general: ELISA stands for enzyme-linked immunosorbent assay.)

Experiment [15] in a line: BSK_3C_VCAM1: BioMAP Diversity Plus: 3C Assay for Vascular cell adhesion molecule 1 (VCAM1) Biomarker Activity (AID 2282999). The settings on record: BioMAP 3C HUVEC, VCAM1 ELISA, cytokine-stimulated; actives raise or lower the signal. In a few lines:
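HUVEC primary cells, 24 h compound exposure; VCAM-1 by ELISA; gain/loss of signal fitted bidirectionally vs DMSO baseline.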

In experiment [16] the target is Glucocorticoid receptor (Homo sapiens) (UniProt P04150). Put plainly: ATG_GR_TRANS: Attagene TRANS-FACTORIAL HepG2 Assay for human Glucocorticoid Receptor (GR) (AID 2282978; active = hit-call score of the fitted dose curve at least 0.9, where 1 is the maximum;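 also: activators score as hits since higher reporter transcript over DMSO is fitted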). The settings on record: HepG2 Attagene TRANS GR reporter, mRNA transcription. In a few lines:
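HepG2 transient transfection, multiple reporter units, GAL4-UAS under NR-GAL4 chimera control. 24 h treatment. Reporter mRNA by RT-PCR/CE fluorescence, DMSO as negative control.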

For experiment [17], the target named is Oxysterols receptor LXR-alpha (Homo sapiens) (UniProt Q13133). Put plainly: ATG_LXRa_TRANS: Attagene TRANS-FACTORIAL HepG2 Assay for human Liver X Receptor alpha (LXRa) (AID 2282980; active = hit-call score of the fitted dose curve at least 0.9, where 1 is the maximum). The settings on record: HepG2 Attagene TRANS reporter, LXRa transactivation. In a few lines:
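HepG2 cells transiently transfected with GAL4-UAS reporter units for chimeric NR-Gal4 proteins, exposed to chemicals for 24 h. Reporter mRNA quantified by RT-PCR and capillary electrophoresis; gain of signal fitted relative to DMSO.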

Experiment [18] addresses Myc proto-oncogene protein (Homo sapiens) (UniProt P01106). Put plainly: ATG_Myc_CIS: Attagene CIS-FACTORIAL HepG2 Assay for human Myelocytomatosis (Myc) Proto-Oncogene Transcription Factor (AID 2282990). Particulars: HepG2, Attagene cis-reporter transcription factor activity; actives raise or lower the signal. In a few lines: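 Transiently transfected HepG2 cells bearing cis-promoter reporter units for endogenous transcription factors; 24 h exposure. Reporter mRNA measured by RT-PCR, 6-FAM primer extension, HpaI cut and capillary electrophoresis; bidirectional fit relative to DMSO.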

The nature of experiment [19]: ATG_NF_kB_CIS: Attagene CIS-FACTORIAL HepG2 Assay for human Nuclear Factor Kappa B (NF-kB) (AID 2282991). Particulars: HepG2 Attagene cis-factorial NF-kB reporter mRNA; actives raise or lower the signal. The method, boiled down: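 After 24 h compound incubation, transfected HepG2 cells yield total RNA; reporter cDNA is PCR-amplified, end-labelled with 6-FAM, HpaI-digested and analysed on a genetic analyser. Endogenous factor activity, DMSO-referenced bidirectional fit.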

The nature of experiment [20]: ATG_NFI_CIS: Attagene CIS-FACTORIAL HepG2 Assay for human Nuclear Factor I (NFI) (AID 2282989). Particulars: HepG2 cis-regulatory reporter, NFI response element transcription; actives raise or lower the signal. The method, boiled down:
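Read-out: reporter mRNA via RT-PCR plus capillary electrophoresis with fluorescence detection. Transiently transfected HepG2 (endogenous TF activity on cis promoters), 24 h compound exposure; gain or loss of signal fitted against DMSO.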

Broadly, the AC50 is the concentration giving half of the maximal activity seen.

Oxysterols receptor LXR-alpha (Homo sapiens), sequence (Q13133 whole entry, looked up, the tested form may be a part): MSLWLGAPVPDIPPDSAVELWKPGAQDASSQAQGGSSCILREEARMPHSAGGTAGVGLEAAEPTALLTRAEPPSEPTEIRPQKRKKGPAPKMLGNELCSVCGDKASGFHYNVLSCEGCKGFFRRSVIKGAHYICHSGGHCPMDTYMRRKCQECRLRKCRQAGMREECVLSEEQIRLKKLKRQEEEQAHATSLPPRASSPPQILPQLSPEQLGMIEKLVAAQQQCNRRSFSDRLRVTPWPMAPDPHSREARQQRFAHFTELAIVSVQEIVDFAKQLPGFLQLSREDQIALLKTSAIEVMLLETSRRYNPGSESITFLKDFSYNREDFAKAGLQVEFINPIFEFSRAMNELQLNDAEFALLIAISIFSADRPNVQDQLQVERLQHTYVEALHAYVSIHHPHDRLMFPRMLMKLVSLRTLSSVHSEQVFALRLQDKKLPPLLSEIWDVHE
Oxysterols receptor LXR-beta (Homo sapiens), sequence (P55055 whole entry, looked up, the tested form may be a part): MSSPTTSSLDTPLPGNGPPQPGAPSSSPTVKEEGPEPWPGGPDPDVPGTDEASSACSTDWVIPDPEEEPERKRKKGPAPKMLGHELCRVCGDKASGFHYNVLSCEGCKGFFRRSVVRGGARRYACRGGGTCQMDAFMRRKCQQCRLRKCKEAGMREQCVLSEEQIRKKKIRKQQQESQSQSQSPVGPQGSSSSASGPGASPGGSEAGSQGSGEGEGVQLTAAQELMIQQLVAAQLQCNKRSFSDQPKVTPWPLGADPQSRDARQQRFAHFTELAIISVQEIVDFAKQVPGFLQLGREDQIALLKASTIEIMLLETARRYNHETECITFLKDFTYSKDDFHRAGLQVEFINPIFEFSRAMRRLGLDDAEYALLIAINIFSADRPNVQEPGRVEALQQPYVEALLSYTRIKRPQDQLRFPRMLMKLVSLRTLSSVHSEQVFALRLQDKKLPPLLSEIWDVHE
Nuclear respiratory factor 1 (Homo sapiens), sequence (Q16656 whole entry, looked up): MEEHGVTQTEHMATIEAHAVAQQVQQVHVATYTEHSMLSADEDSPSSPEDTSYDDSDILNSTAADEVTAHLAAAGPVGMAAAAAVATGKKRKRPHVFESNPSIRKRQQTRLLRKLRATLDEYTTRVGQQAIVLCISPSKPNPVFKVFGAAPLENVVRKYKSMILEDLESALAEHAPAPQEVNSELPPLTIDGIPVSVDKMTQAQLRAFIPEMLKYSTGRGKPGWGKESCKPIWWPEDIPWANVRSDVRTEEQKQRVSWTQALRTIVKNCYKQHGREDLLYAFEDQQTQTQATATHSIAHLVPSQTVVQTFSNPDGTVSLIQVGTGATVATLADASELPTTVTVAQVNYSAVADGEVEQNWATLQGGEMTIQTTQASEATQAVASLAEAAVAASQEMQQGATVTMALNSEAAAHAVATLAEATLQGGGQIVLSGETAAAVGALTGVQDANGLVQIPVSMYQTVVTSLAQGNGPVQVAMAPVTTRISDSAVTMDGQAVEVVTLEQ
Transcriptional activator Myb (Homo sapiens), sequence (P10242 whole entry, looked up): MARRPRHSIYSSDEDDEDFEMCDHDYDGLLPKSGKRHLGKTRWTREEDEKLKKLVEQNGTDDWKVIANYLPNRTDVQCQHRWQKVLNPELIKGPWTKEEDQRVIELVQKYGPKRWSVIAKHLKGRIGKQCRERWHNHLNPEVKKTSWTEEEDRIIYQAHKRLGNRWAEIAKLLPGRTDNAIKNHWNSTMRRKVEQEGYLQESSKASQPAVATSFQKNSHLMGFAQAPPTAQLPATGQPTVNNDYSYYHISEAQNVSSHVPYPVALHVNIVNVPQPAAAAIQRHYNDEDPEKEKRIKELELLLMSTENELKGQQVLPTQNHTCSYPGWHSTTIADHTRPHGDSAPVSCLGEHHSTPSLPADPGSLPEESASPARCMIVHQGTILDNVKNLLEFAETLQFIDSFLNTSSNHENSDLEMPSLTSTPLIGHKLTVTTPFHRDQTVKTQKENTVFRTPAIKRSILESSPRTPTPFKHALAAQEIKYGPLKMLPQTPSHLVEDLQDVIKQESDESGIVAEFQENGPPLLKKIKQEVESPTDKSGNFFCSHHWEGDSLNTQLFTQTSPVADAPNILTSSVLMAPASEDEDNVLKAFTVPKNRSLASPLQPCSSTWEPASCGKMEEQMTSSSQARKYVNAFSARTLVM
Glucocorticoid receptor (Homo sapiens), sequence (P04150 whole entry, looked up, the tested form may be a part): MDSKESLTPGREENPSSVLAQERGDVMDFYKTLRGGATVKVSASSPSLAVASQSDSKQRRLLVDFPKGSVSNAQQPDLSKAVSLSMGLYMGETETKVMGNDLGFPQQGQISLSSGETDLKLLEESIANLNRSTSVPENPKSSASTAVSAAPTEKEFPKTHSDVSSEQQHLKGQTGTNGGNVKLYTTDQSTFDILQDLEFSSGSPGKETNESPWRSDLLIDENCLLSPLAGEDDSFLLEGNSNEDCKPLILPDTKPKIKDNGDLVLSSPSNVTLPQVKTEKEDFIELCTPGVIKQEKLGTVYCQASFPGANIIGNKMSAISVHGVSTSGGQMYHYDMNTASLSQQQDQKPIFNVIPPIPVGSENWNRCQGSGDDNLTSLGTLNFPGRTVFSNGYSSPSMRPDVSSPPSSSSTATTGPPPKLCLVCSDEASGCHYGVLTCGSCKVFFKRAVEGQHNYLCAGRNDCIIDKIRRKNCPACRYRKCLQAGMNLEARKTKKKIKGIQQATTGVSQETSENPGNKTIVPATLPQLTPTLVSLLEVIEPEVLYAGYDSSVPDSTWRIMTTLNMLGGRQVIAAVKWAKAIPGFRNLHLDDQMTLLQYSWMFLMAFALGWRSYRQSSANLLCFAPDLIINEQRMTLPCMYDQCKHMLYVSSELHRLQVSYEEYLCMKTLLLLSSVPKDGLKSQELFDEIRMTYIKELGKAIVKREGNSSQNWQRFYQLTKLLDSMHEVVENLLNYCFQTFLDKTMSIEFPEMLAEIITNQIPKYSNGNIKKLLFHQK
Nuclear receptor subfamily 4 group A member 2 (Homo sapiens), sequence (P43354 whole entry, looked up): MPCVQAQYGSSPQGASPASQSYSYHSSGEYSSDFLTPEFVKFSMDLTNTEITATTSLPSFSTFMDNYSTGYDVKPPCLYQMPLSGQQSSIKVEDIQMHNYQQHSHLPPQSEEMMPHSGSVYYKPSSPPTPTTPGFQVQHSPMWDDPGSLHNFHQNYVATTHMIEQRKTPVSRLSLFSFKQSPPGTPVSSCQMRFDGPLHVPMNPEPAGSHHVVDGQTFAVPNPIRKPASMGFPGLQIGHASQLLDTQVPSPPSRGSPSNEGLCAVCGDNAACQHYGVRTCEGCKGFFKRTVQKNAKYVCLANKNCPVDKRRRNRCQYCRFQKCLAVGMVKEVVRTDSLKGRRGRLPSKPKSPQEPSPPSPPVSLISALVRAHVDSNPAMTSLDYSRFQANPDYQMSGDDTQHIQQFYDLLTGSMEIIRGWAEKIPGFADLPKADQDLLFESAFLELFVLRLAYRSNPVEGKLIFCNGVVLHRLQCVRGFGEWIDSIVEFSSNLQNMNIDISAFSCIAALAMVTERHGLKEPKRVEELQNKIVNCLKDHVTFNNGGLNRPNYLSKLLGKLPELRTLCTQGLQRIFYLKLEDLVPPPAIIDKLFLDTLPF
Myc proto-oncogene protein (Homo sapiens), sequence (P01106 whole entry, looked up): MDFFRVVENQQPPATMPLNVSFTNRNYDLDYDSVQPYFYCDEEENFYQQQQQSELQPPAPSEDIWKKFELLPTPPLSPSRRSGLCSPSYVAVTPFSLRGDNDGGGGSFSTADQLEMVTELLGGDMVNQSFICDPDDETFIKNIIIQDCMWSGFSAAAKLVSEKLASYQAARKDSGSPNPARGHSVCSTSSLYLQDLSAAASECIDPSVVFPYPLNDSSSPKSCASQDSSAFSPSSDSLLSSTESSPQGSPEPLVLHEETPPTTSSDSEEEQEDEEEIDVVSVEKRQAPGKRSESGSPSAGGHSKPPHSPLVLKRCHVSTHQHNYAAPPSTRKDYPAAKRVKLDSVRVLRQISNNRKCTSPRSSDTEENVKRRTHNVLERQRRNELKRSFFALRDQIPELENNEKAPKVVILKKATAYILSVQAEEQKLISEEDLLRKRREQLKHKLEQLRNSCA

Turning to `C#CCC1=C(C)C(OC(=O)C2C(C=C(C)C)C2(C)C)CC1=O` (centres undefined), the result in experiment [1], in [2], in experiment [3], in experiment [4], in experiment [5] and in experiment [6] was inactive. Besides, the compound was called inactive in experiment [7], in experiment [9], in [13], in experiment [14] and in experiment [15]. In addition, the AC50 was 93.4 µM (active) in [8], 13.2 µM (active) in experiment [10], 44.5 µM (active) in [11] and 80.1 µM (active) in experiment [12].
On to `O=[N+]([O-])c1cc(C(F)(F)F)c(Cl)c([N+](=O)[O-])c1Nc1ncc(C(F)(F)F)cc1Cl`, for which the compound was classed as inactive in experiment [16], in [17], in experiment [3], in experiment [4], in [5] and in experiment [6]. The result in experiment [7], in experiment [8], in experiment [9], in experiment [18], in experiment [19] and in [11] was inactive. Moreover, the AC50 in [9] was 21.5 µM (active); in experiment [19], 11.9 µM (active); in experiment [13], 1.16 µM (active) and 2.68 µM (active); in experiment [14] it was 1.05 µM (active) and 3.18 µM (active); in experiment [15], 1.46 µM (active) and 2.82 µM (active).
Regarding `CCCCOC(=O)[C@@H](C)Oc1ccc(Oc2ccc(C#N)cc2F)cc1`, the outcome in [1], in experiment [16], in experiment [17], in experiment [3], in [6] and in experiment [8] was inactive. Further, the compound was called inactive in experiment [9], in [19], in experiment [10], in experiment [11], in experiment [12] and in experiment [13]. The result in [14] and in experiment [15] was inactive.
For the compound `CCCSP(=O)(OCC)SCCC`, the compound was called inactive in [16], in [2], in [17], in experiment [3], in experiment [7] and in experiment [8]. For the same compound, the call in [9], in [20], in experiment [11], in experiment [13], in experiment [14] and in experiment [15] was inactive. The AC50 in experiment [10] is 40.9 µM (active).
